Assay results published in PubChem BioAssay (NCATS).
Inconclusive results are not listed. A call without a number means that no potency is given here. The source made the active and inactive calls. Calls follow the shape of the dose curve; as a rule, active = well fitted inhibition curve with a large enough effect; inconclusive = small, poorly fitted or top-dose-only effect; inactive = flat fitted curve, though single readings scatter.

tested on: Zika virus NS2B-NS3 protease; experiment: Primary screen GU AMC qHTS for Zika virus inhibitors (AID 1347154); conditions: Zika NS2B-NS3 unlinked protease, AMC fluorogenic substrate; series mostly up to 54.1 µM; also: nearly all actives have a fitted effect of over 70% in size
How it was run: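 Fluorogenic AMC-substrate cleavage by noncovalent NS2B-NS3 protease complex (25 nM, pH 8.0 Tris buffer with Tween 20) followed for 15 minutes at room temperature (~20% conversion). Percent inhibition from ex340/em450 signal change, fitted by 4-parameter Hill equation.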

Row | SMILES | Potency
1 | CC(C)(N)Cc1ccccc1Cl | inactive
2 | c1ccc2c(c1)sc1ccccc12 | inactive
3 | O=C1CN=C(c2ccccc2)c2cc([N+](=O)[O-])ccc2N1 | inactive
4 | COP(=S)(OC)SCN1C(=O)c2ccccc2C1=O | inactive
5 | CC(=O)NC1CCSC1=O (stereo not drawn) | inactive
6 | COc1cccc(C(=O)CCN[C@@H](C)[C@H](O)c2ccccc2)c1 | inactive
7 | CN1C(=O)NC(=O)C(C)(C2=CCCCC2)C1=O (stereo not drawn) | inactive
8 | CNCC(=O)c1ccc(O)c(O)c1 | inactive
9 | CCC1(CC)C(=O)C=CNC1=O | inactive
10 | CNC(C)(C)Cc1ccccc1 | inactive
11 | COP(=S)(OC)Oc1cc(Cl)c(Cl)cc1Cl | inactive
12 | O=C1c2ccccc2C(=O)c2ccccc21 | inactive
13 | NC(=O)c1cc([N+](=O)[O-])cc([N+](=O)[O-])c1 | inactive
14 | COC1CC(=C(c2cccs2)c2cccs2)C[N+](C)(C)C1 (stereo not drawn) | inactive
15 | Nc1ccccc1 | inactive
16 | CC(C)(C)NCC(O)c1cc(Cl)c(N)c(C(F)(F)F)c1 (stereo not drawn) | inactive
17 | NNc1ccccc1 | inactive
18 | CC(=O)C1CCOC1=O (stereo not drawn) | inactive
19 | C=CCC1(C(C)CC)C(=O)NC(=O)NC1=O (stereo not drawn) | inactive
20 | C[C@]12Cc3cn[nH]c3C[C@@H]1CC[C@@H]1[C@@H]2CC[C@@]2(C)[C@H]1CC[C@]2(C)O | inactive
21 | CCCOC(=O)c1cncn1C(C)c1ccccc1 (stereo not drawn) | inactive
22 | CN1CC[C@]23c4c5ccc(O)c4O[C@H]2[C@@H](O)C=C[C@H]3[C@H]1C5 | inactive
23 | C[C@]12CCC(=O)C=C1CC[C@@H]1[C@H]3CC[C@](C)(O)[C@@]3(C)CC[C@@H]12 | inactive
